In general, Inhibition refers to how much of the control response was suppressed.

In the experiment the test system is Plasmodium falciparum. Nature of the experiment: GSK_TCMDC: Inhibition of Plasmodium falciparum Dd2 in whole red blood cells, using parasite LDH activity as an index of growth. Test compounds present at 2uM. The class given is functional.
As for `Cc1cccc2nc(-c3cccc(-c4ccc(NC(=O)c5ccncc5)cc4)c3)[nH]c12`, the Inhibition stood at 74%.
In the case of `NC(=O)c1cccc(C(=O)Nc2cccc(-c3ccc(-c4nc5ccccc5[nH]4)s3)c2)c1` it was 69%; in that of `CC(C)COc1ccc(Cl)cc1Cc1nc(-c2nc3ccc(N4CCN(C)CC4)nc3[nH]2)cs1.Cl`, 27%; in that of `COc1ccc(CC(=O)NC(CCN2CCC3(CCc4ccccc43)CC2)c2ccc(Cl)c(Cl)c2)cc1` (stereo not given), 75%.
Compound `COc1c(C2CCN(CCCCNC(=O)c3ccc(-c4ccc(C#N)cc4)nc3)CC2)ccc2c1CCCC2` came in with an Inhibition of 67%.
`Cc1noc(C)c1C(=O)N1CCCC(c2[nH]c3c(C)cccc3c2-c2ccncc2)C1.Cl` (stereo not given): the Inhibition was determined as 100%.
The figure for `Cc1cc(N2CCCC2)nc(Nc2ccc(NC(=O)CC(C)C)cc2)n1` is 53%.
The figure for `Cc1ccc(S(=O)(=O)n2cc(-c3ccnc(N)c3)c3cc(Br)cnc32)cc1` is 31%; for `Cc1ccc(O)c(-c2cc(C(=O)Nc3ccc(S(=O)(=O)N4CCCCCC4)cc3)[nH]n2)c1` it is 80%; for `CC1(C)CCC(C)(C)c2c1ccc(C1CCN(CCCCNC(=O)c3ccc(-c4ccc(C#N)cc4)cc3)CC1)c2OCC(N)=O` it is 100%.
`O=C(Nc1cccc(-c2cccc(-c3nc4ccccc4[nH]3)c2)c1)c1ccncc1` showed an Inhibition of 38%.
With `Cc1[nH]c(C)c(-c2ccc(-c3ccc(C(F)(F)F)cc3C(F)(F)F)nc2)c(=O)c1Br`, the Inhibition was 97%.
Compound `CC(O)C1CCCCN1C(=O)c1ccc(-c2ccc(-c3nc4ccccc4[nH]3)s2)cc1` (stereo not given) gave an Inhibition of 98%.
As for `O=C(Nc1nc2cc(S(=O)(=O)NCCc3ccc(F)cc3)ccc2n1CCCn1ccnc1)c1ccc(Cl)cc1.O=C(O)C(F)(F)F`, the Inhibition is reported as 55%.
Take `CC(C)(C)c1ccc(NC(=O)c2cccc(CN3CCN(Cc4cccc(O)c4)CC3)c2)cc1.O=C(O)C(F)(F)F`: the Inhibition was determined as 3%.
`Cl.Nc1ncnc2occ(-c3ccc(NC(=O)Nc4cc(C(F)(F)F)ccc4F)cc3)c12` [GW770249A] had an Inhibition of 99%.
Turning to `Cc1cc(NC(=O)NCCN2CCC(NC(=O)c3ccc(F)cc3)CC2)c2ccccc2n1`, the Inhibition is 76%.
The compound `CN1CCN(Cc2ccc(-c3ccc4c(Nc5ccc(Cl)cc5F)ccnc4c3)o2)CC1` displayed an Inhibition of 100%.
The figure for `COc1ccc(CN2CCC(N3CCc4cc(NC(=O)c5cc(C)on5)ccc43)C2)cc1Cl` (stereo not given) is 91%; for `COc1ccc2c(c1)CCCC2NCCCCNC(=O)c1ccc(NC(=O)c2ccc(Cl)cc2)cc1` (stereo not given) it is 49%; for `COc1ccc2c(c1)ncn2-c1cc(OCc2ccncc2Br)c(C(N)=O)s1` it is 50%.
Compound `CC1(C)[C@H]2CC[C@@H](CNc3nc(NCCc4c[nH]cn4)nc(NCc4cc(F)ccc4F)n3)[C@@H]1C2` registered an Inhibition of 91%.
Consider `Cc1ccc(Nc2nccc(NCC(O)c3cccc(C)c3)n2)cc1` (stereo not given), for which the Inhibition is reported as 23%.
In the case of `COc1cc(Cc2cnc(N)nc2N)cc(CC(C)O)c1O` (stereo not given), the Inhibition was found to be 2%.
Take `COc1ccc(-c2cc(C(=O)N[C@@H](CC3CCCCC3)C(=O)NC3CCCc4ccccc43)ccc2O)cc1` (stereo not given in full): the Inhibition was 97%.
As for `Oc1cccc(Nc2nc(NCc3ccco3)c3ccccc3n2)c1`, the Inhibition came to 74%.
As to `COc1ccc2c(NN=Cc3ccc(N(C)C)cc3)ccnc2c1`, the Inhibition is reported as 100%.
Consider `Cc1cc(N)c2cc(NC(=O)c3ccc4ccccc4c3)ccc2n1.Cl`, for which the Inhibition is given as 99%.
`CC(C)C[C@H]1C(=O)N[C@H](C2Cc3ccccc3C2)C(=O)N1[C@@H](C(=O)Nc1ccccc1OCc1ccccc1)c1ccc(F)cc1F`: the Inhibition was determined as 67%.
Regarding `Cl.N=C(NCCc1ccccc1Cl)c1ccc2ccccc2c1`, the Inhibition is on record as 11%.
`CCCC(C(CC1CCC(C)CC1)C(=O)NC(CCCNc1ncccn1)C(=O)Nc1nccs1)N(O)C=O` (stereo not given) registered an Inhibition of 98%.
The figure for `CC(CN(C)C)C(=O)Nc1cccc(-c2cccc(-c3nc4ccccc4[nH]3)c2)c1` (stereo not given) is 25%.
In the case of `Cn1cncc1C(=O)Nc1cccc(-c2ccc(-c3nc4ccccc4[nH]3)s2)c1` it was 25%.
The compound `O=C(Nc1cccnc1)c1ccc(-c2cc3ccncc3cc2OC2CCNCC2)s1` returned an Inhibition of 12%.
For the compound `Cc1nc(-c2cccc(Nc3nccc(NCC(O)c4cccc(F)c4)n3)c2)cs1` (stereo not given), the Inhibition was found to be 59%.
For the compound `COc1ccccc1NC(=O)NC1CCN(CCCCCNC(=O)/C=C/c2ccc(Cl)c(Cl)c2)CC1`, the Inhibition is given as 15%.
In turn, `O=C(/C=C/c1ccc(Cl)c(Cl)c1)N1CCC(CN2CCC(c3c[nH]c4cnccc34)CC2)CC1` had an Inhibition of 100%.
In turn, `C[C@H]1CN(Cc2cccc(-c3cc(CNC(=O)c4cccc(CN5CCN(C/C=C/c6ccccc6)CC5)c4)ccc3F)c2)CCN1.O=C(O)C(F)(F)F` returned an Inhibition of 46%.
On to `CC(C)Oc1cc2c(cc1NS(=O)(=O)c1ccc(-c3ccc(Cl)cc3)cc1F)CCN(C)CC2.Cl`, for which the Inhibition turned out to be 2%.
As for `O=C(NCCc1ccccc1F)c1cc(Br)cc(N2CCN(c3ccncc3)CC2)c1.O=C(O)C(F)(F)F`, the Inhibition was found to be 67%.

The values are drawn from ChEMBL document CHEMBL1157539, “Thousands of chemical starting points for antimalarial lead identification” (Nature, 2010).
